Measurements reported in PubChem BioAssay AID743356 (Broad Institute, 2014).
Unmarked numbers belong to inactive results.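 Rule for the calls: active = compounds that cut cell viability with a fitted half-maximal dose no more than twice the top valid dose; inconclusive = flat curve inhibiting 30 to 70%, or a poor fit; inactive = the rest, including any rise in viability.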

Assay: A549 cell cytotoxicity, dose response, cytotoxicity control, luminescence, dry powder, set 10 (AID 743356)
Settings: CellTiter-Glo ATP luminescence, 72 h; at 26 µM unless noted

| SMILES | max inhibition of viability %, active compounds read high |
| --- | --- |
| CN1c2ccc(-c3cccc(F)c3)cc2[C@H]2[C@H](CCN2C(=O)Nc2ccccc2F)[C@H]1CO | -15.8% [at 23.5 µM] |
| CN1c2ccc(-c3ccc(F)cc3)cc2[C@H]2[C@H](CCN2C(=O)Nc2cc(F)ccc2F)[C@H]1CO | -3.91% [at 23.5 µM] |
| CC(C)NC(=O)N1CC[C@@H]2[C@@H](CO)N(C)c3ccc(-c4cccc(F)c4)cc3[C@@H]21 | 14.2% [setting not given] |
| CC(=O)c1ccc(NCCNC(=O)c2ccc3c(c2)OCO3)cc1 | 9.33% [at 0.0007 µM] |
| CN1c2ccc(-c3cccc(F)c3)cc2[C@H]2[C@H](CCN2C(=O)CCCCCCN)[C@H]1CO | 15.1% [at 0.0004 µM] |
| CN1c2ccc(-c3cccc(F)c3)cc2[C@@H]2[C@@H](CCN2C(=O)c2ccc3c(c2)OCO3)[C@H]1CO | -9.13% |
| CN(C)C(=O)c1ccc(N2CCN(C(=O)c3ccc4c(c3)OCO4)CC2)cc1 | 10.1% [at 0.1 µM] |
| CC(=O)c1ccc(N2CCN(C(=O)c3ccc4c(c3)OCO4)CC2)cc1 | 20.5% [at 0.8 µM] |
| CC(=O)c1ccc(N2CCN(C(=O)c3ccccc3F)CC2)cc1 | 10.7% [at 0.012 µM] |
| CN1c2ccc(-c3ccc(F)cc3)cc2[C@H]2[C@H](CCN2C(=O)Cc2cccnc2)[C@H]1CO | 13.9% [at 0.0007 µM] |
| CCC(=O)N1CC[C@@H]2[C@@H](CO)N(C)c3ccc(-c4ccc(F)cc4)cc3[C@@H]21 | -5.87% [at 0.09 µM] |
| COc1ccccc1NC(=O)N1CC[C@@H]2[C@@H](CO)N(C)c3ccc(-c4cccc(F)c4)cc3[C@@H]21 | -10.1% [at 23.5 µM] |
| CCCNC(=O)N1CC[C@@H]2[C@@H](CO)N(C)c3ccc(-c4ccc(F)cc4)cc3[C@@H]21 | -28.2% [at 0.38 µM] |
| CC(=O)c1ccc(N2CC3(CN(C(=O)c4ccc5c(c4)OCO5)C3)C2)cc1 | -11.2% [setting not given] |
| CC(=O)c1ccc(N2CCN(C(=O)c3ccc4c(c3)OCO4)[C@H](C)C2)cc1 | 9.13% [at 12 µM] |
| CCCCCCCC(=O)N1CC[C@@H]2[C@@H](CO)N(C)c3ccc(-c4cccc(F)c4)cc3[C@@H]21 | 20.6% [at 0.006 µM] |
| COC(=O)c1ccc(N2CCN(C(=O)c3ccc4c(c3)OCO4)CC2)cc1 | 15.6% [at 0.1 µM] |
| CN1c2ccc(-c3cccc(F)c3)cc2[C@@H]2[C@@H](CCN2C(=O)c2ccc3c(c2)OCO3)[C@@H]1CO | -3.11% |

| SMILES | max inhibition of viability %, active compounds read high |
| --- | --- |
| COc1ccc(NC(=O)N2CC[C@@H]3[C@@H](CO)N(C)c4ccc(-c5ccc(F)cc5)cc4[C@@H]32)cc1 | -9.64% |
| CC(C)NC(=O)N1CC[C@@H]2[C@@H](CO)N(C)c3ccc(-c4ccc(F)cc4)cc3[C@@H]21 | 12.6% [at 0.05 µM] |
| COCC(=O)N1CC[C@@H]2[C@@H](CO)N(C)c3ccc(-c4cccc(F)c4)cc3[C@@H]21 | -10.3% |
| CNC(=O)c1ccc(N2CCN(C(=O)c3ccc4c(c3)OCO4)CC2)cc1 | -22.9% [at 0.0015 µM] |
| COc1ccccc1NC(=O)N1CC[C@@H]2[C@@H](CO)N(C)c3ccc(-c4ccc(F)cc4)cc3[C@@H]21 | 13.3% [at 0.0015 µM] |
| CN1c2ccc(-c3ccc(F)cc3)cc2[C@H]2[C@H](CCN2C(=O)Cc2ccccn2)[C@H]1CO | -16.3% |
| COC(=O)CCCCCCC(=O)N1CC[C@@H]2[C@@H](CO)N(C)c3ccc(-c4cccc(F)c4)cc3[C@@H]21 | 8.86% [at 6 µM] |
| COc1ccccc1C(=O)N1CCN(c2ccc(C(C)=O)cc2)CC1 | 13.9% [at 0.012 µM] |
| CN1c2ccc(-c3cccc(F)c3)cc2[C@H]2[C@H](CCN2C(=O)Cc2cccnc2)[C@H]1CO | -2.44% |
| CN1c2ccc(-c3ccc(F)cc3)cc2[C@H]2[C@H](CCN2C(=O)Nc2ccc(F)cc2)[C@H]1CO | 18.3% [at 0.05 µM] |
| COc1cccc(NC(=O)N2CC[C@@H]3[C@@H](CO)N(C)c4ccc(-c5cccc(F)c5)cc4[C@@H]32)c1 | -9.56% |
| CN1c2ccc(-c3cccc(F)c3)cc2[C@H]2[C@H](CCN2C(=O)Cc2ccccc2)[C@H]1CO | -6.91% [at 23.5 µM] |
| CN1c2ccc(-c3cccc(F)c3)cc2[C@H]2[C@H](CCN2C(=O)c2ccc3c(c2)OCO3)[C@@H]1CO | -9.58% |
| CN1c2ccc(-c3cccc(F)c3)cc2[C@H]2[C@H](CCN2C(=O)CCCCCCC(=O)O)[C@H]1CO | -12.9% |
| CC(=O)c1ccc(N2CCN(C(=O)c3ccccc3Cl)CC2)cc1 | 15.7% [at 0.195 µM] |
| COc1ccc(NC(=O)N2CC[C@@H]3[C@@H](CO)N(C)c4ccc(-c5cccc(F)c5)cc4[C@@H]32)cc1 | -13.8% [at 0.0235 µM] |
| CNS(=O)(=O)c1ccc(N2CCN(C(=O)c3ccc4c(c3)OCO4)CC2)cc1 | 21.4% [at 0.003 µM] |
